The panel holds about 83,000 compounds, 20% with a hit somewhere; the sample as a whole holds those more often.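 A percent growth of 40 corresponds to 60% growth inhibition; 0 means no net growth; -100 means all cells died. Active threshold: below 10.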 Activity calls are given as the source filed them.
Legend:
Test in all cases: NCI-60 one-dose screen, 48 h (100 = growth as untreated, 0 = no growth, -100 = all killed)
Settings in all cases: 10 µM unless noted
T-47D breast = system: T-47D breast
BT-549 breast = system: BT-549 breast
MDA-MB-435 melanoma = system: MDA-MB-435 melanoma
SW-620 colon = system: SW-620 colon
MCF7 breast = system: MCF7 breast
HCT-116 colon = system: HCT-116 colon
KM12 colon = system: KM12 colon
HCC-2998 colon = system: HCC-2998 colon

Measured: growth

CCN1CCN(C(=O)[C@@]2(C)CC[C@]3(C)CC[C@]4(C)C(=CC(=O)[C@@H]5[C@@]6(C)CC[C@H](OC7C[C@@H](O)[C@@H](O)C(C)O7)C(C)(C)[C@@H]6CC[C@]54C)[C@@H]3C2)CC1 (stereo not given in full)
active: HCT-116 colon 1.7%
inactive: T-47D breast 82.6% | BT-549 breast 87.1% | MDA-MB-435 melanoma 20.4% | SW-620 colon 36.7% | MCF7 breast 24.5% | KM12 colon 30.8%

C=C(C)[C@@H]1CC[C@]2(C)[C@H](CC=C3[C@@H]4CC(C)(C)CC[C@]4(C=O)CC[C@]32C)[C@@]1(C)CCCN
inactive: T-47D breast 79.1% | BT-549 breast 87.3% | MDA-MB-435 melanoma 95.1% | SW-620 colon 29.5% | MCF7 breast 39% | HCT-116 colon 22.9% | KM12 colon 77.3%

CC1(c2ccccc2)OC1C(=O)O (stereo not given)
inactive: T-47D breast 117% | BT-549 breast 94.9% | SW-620 colon 102% | MCF7 breast 105% | HCT-116 colon 101% | HCC-2998 colon 96.5% | KM12 colon 105%

Nc1ccccc1NC(=O)c1ccc(CN2CCC/C(=C\c3ccccn3)C2=O)cc1
inactive: BT-549 breast 52.9% | SW-620 colon 12.3% | HCC-2998 colon 31.5% | KM12 colon 25.2%
active: T-47D breast 8.73% | MCF7 breast 6.01% | HCT-116 colon 5.7%

Cc1cc(C)nc(NC(N)=NCCc2ccccc2)n1
active: MDA-MB-435 melanoma -7.44%
inactive: T-47D breast 36.1% | SW-620 colon 32.2% | MCF7 breast 17.3% | HCT-116 colon 27.9% | HCC-2998 colon 94.5% | KM12 colon 22.5%

c1ccc(C2Cc3ccccc3C2=NC2CCCCC2)cc1 (stereo not given)
inactive: T-47D breast 93.5% | BT-549 breast 88.3% | SW-620 colon 119% | MCF7 breast 86.1% | HCT-116 colon 96.9% | KM12 colon 112%

O=[N+]([O-])c1cccc(/C=N\Nc2ccccc2)c1
inactive: T-47D breast 55.8% | MDA-MB-435 melanoma 53.8% | SW-620 colon 71.3% | MCF7 breast 64.5% | HCT-116 colon 58.3% | KM12 colon 38.8%

COc1c(N)c2c(c([N+](=O)[O-])c1OC)C(=O)OC2
inactive: T-47D breast 101% | MDA-MB-435 melanoma 106% | SW-620 colon 106% | MCF7 breast 100% | HCT-116 colon 102% | HCC-2998 colon 105% | KM12 colon 107%

Nc1c2c(nc3ccc(Cl)cc13)CC(c1ccc(O)cc1)CC2=O (stereo not given)
inactive: T-47D breast 54.8% | BT-549 breast 53.3% | SW-620 colon 33.8% | MCF7 breast 25.1% | HCT-116 colon 26.2% | HCC-2998 colon 77.9% | KM12 colon 26.7%

Nc1c(Cl)cc(N=Nc2ccccc2)cc1Cl
inactive: T-47D breast 49.6% | MDA-MB-435 melanoma 105% | SW-620 colon 88.8% | MCF7 breast 19.7% | HCT-116 colon 67.4% | HCC-2998 colon 87.1% | KM12 colon 85.7%

O=C(N/N=C\c1c(O)ccc2ccccc12)C1CC1
inactive: T-47D breast 53.6% | MDA-MB-435 melanoma 64.9% | SW-620 colon 51.7% | MCF7 breast 31.1% | HCT-116 colon 13.1% | HCC-2998 colon 101% | KM12 colon 51.6%

O=C1C(=O)N(CCCCn2cc(-c3ccccc3)nn2)c2ccccc21
inactive: T-47D breast 93.4% | BT-549 breast 96.7% | SW-620 colon 104% | MCF7 breast 94.9% | HCT-116 colon 101% | KM12 colon 104%

O=C(O)c1cccc2c1Cc1cc([N+](=O)[O-])ccc1-2
inactive: T-47D breast 106% | MDA-MB-435 melanoma 108% | SW-620 colon 103% | MCF7 breast 102% | HCT-116 colon 97.5% | HCC-2998 colon 101% | KM12 colon 109%

Cc1nn(-c2ccc(Br)cc2)c2nc3[nH]c(=O)[nH]c(=O)c3nc12
inactive: T-47D breast 102% | BT-549 breast 94.2% | SW-620 colon 103% | MCF7 breast 93.4% | HCT-116 colon 98.3% | HCC-2998 colon 114% | KM12 colon 103%

Oc1cccc2oc(=S)[nH]c12
inactive: T-47D breast 104% | MDA-MB-435 melanoma 115% | SW-620 colon 108% | MCF7 breast 101% | HCT-116 colon 107% | HCC-2998 colon 100% | KM12 colon 115%

CC1c2ccccc2N(S(=O)(=O)c2ccccc2)C1C (stereo not given)
inactive: T-47D breast 102% | SW-620 colon 72.7% | MCF7 breast 78.5% | HCT-116 colon 86.2% | HCC-2998 colon 101% | KM12 colon 60%
active: MDA-MB-435 melanoma 6.95%

O=[N+]([O-])c1ccc(/C=N\Nc2ccccc2)cc1
inactive: T-47D breast 72.2% | MDA-MB-435 melanoma 68.9% | SW-620 colon 79.9% | MCF7 breast 75.1% | HCT-116 colon 66.3% | HCC-2998 colon 96.6% | KM12 colon 36.1%

O=[N+]([O-])c1cc(S(=O)(=O)c2ccc(F)c([N+](=O)[O-])c2)ccc1F
inactive: T-47D breast 95.8% | BT-549 breast 107% | SW-620 colon 48% | MCF7 breast 58.5% | HCC-2998 colon 112% | KM12 colon 80.2%

COC(=O)[C@@H]1[C@H]2C[C@H]3c4[nH]c5cc(OC)ccc5c4CCN3C[C@@H]2C[C@H](OC(=O)/C=C/c2ccnc(OC)c2)[C@H]1OC
inactive: T-47D breast 67.1% | BT-549 breast 81.2% | SW-620 colon 98.3% | MCF7 breast 72.6% | HCT-116 colon 73.4% | HCC-2998 colon 105% | KM12 colon 98.8%

C/C(=N/NC(N)=S)C(=O)O
inactive: T-47D breast 28.6% | BT-549 breast 102% | SW-620 colon 77.6% | MCF7 breast 26.2% | HCT-116 colon 10.6% | HCC-2998 colon 94.3% | KM12 colon 109%

O=C(N/N=C\c1ccccc1O)C1CC1
inactive: T-47D breast 86.8% | BT-549 breast 112% | SW-620 colon 108% | MCF7 breast 102% | HCT-116 colon 107% | HCC-2998 colon 103% | KM12 colon 100%

O=C(O)c1cccc2c1C(=O)N(c1ccc3c(c1)Cc1ccccc1-3)C2=O
inactive: T-47D breast 106% | MDA-MB-435 melanoma 111% | SW-620 colon 105% | MCF7 breast 93.9% | HCT-116 colon 112% | HCC-2998 colon 102% | KM12 colon 109%

Cc1cc(N(CCCNc2ccnc3cc(Cl)ccc23)Cc2ccco2)nc(N2CCN(C)CC2)n1
inactive: T-47D breast 23.6% | BT-549 breast 50.2% | SW-620 colon 33.6% | MCF7 breast 29% | HCT-116 colon 28.3% | HCC-2998 colon 86.9% | KM12 colon 63.3%

CCNCCCn1c2c(c3ccc([N+](=O)[O-])cc3c1=O)C(=O)c1cc(OC)cnc1-2
active: T-47D breast -12.9% | BT-549 breast -16.2% | SW-620 colon -27% | MCF7 breast -3.1% | HCT-116 colon -69.8% | HCC-2998 colon -8.05% | KM12 colon -3.89%

O=C(NC1=CC(=O)c2ccccc2C1=O)c1ccccc1
active: T-47D breast -45.6% | SW-620 colon -56.2% | HCT-116 colon -69%
inactive: MCF7 breast 14.3% | HCC-2998 colon 32.3% | KM12 colon 11.2%

COc1ccc(/C=C/C(=O)c2ccc([N+](=O)[O-])cc2)cc1
inactive: T-47D breast 98% | SW-620 colon 111% | MCF7 breast 96% | HCT-116 colon 99.2% | HCC-2998 colon 105% | KM12 colon 98.6%

COC(=O)[C@]12CC[C@@H](C)[C@H](C)[C@@H]1C1=CC(=O)[C@@H]3[C@@]4(C)C[C@@H](O)[C@H](O)[C@@]5(C)COC(=C45)C[C@@]3(C)[C@]1(C)CC2
inactive: T-47D breast 51.2% | BT-549 breast 53.9% | SW-620 colon 33.3% | MCF7 breast 28.5% | HCT-116 colon 53.2% | HCC-2998 colon 69.2% | KM12 colon 34.6%

O=C(CI)Nc1ccc(O)c2ccccc12
active: T-47D breast -52% | SW-620 colon -68.9% | MCF7 breast 0.823% | HCT-116 colon -59.5%
inactive: BT-549 breast 44.1% | HCC-2998 colon 82.4% | KM12 colon 64.8%

C=COCCCCCCCCCCCCCCCCCC
inactive: T-47D breast 114% | BT-549 breast 103% | SW-620 colon 104% | MCF7 breast 104% | HCT-116 colon 103% | HCC-2998 colon 99.3% | KM12 colon 92.8%

NC1=NN(c2ccccc2)C(=O)/C1=C/c1ccc(Cl)cc1
inactive: T-47D breast 74.1% | BT-549 breast 104% | SW-620 colon 101% | MCF7 breast 96.6% | HCT-116 colon 100% | HCC-2998 colon 109% | KM12 colon 103%

Oc1ccccc1/C=N\NC(=S)Nc1ccc(F)cc1
inactive: T-47D breast 42% | MDA-MB-435 melanoma 21.8% | SW-620 colon 41.5% | MCF7 breast 16.9% | HCT-116 colon 25.8% | HCC-2998 colon 39.7% | KM12 colon 23.2%

Nc1c(C(=O)Nc2c(Cl)cccc2Cl)sc2nc3c(cc12)C(=O)CCC3
inactive: T-47D breast 35.7% | BT-549 breast 51.5% | SW-620 colon 44.5% | MCF7 breast 19.3% | HCT-116 colon 42.9% | HCC-2998 colon 69.1% | KM12 colon 30.5%

C[N+](C)(CCCCCC[N+](C)(C)C1c2ccccc2-c2ccccc21)C1c2ccccc2-c2ccccc21
inactive: T-47D breast 108% | BT-549 breast 117% | SW-620 colon 106% | MCF7 breast 103% | HCT-116 colon 101% | HCC-2998 colon 110% | KM12 colon 111%

Source: PubChem BioAssay (NCI)
